Laboratory results: PubChem BioAssay (NCI)
The panel holds about 79,000 compounds, 15% with a hit somewhere; the sample as a whole holds those more often. A number with no mark means an inactive call. Activity calls are given as the source filed them. No stated cut-off is given here; in the data, active means growth inhibition above about 70%; inactive means the rest.

Columns and labels:
[1] = NCI Yeast Anticancer Drug Screen. Data for the wt1 strain (AID 149);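 further: 0% = growth of vehicle-treated wt1 cultures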; conditions: S. cerevisiae wt1 strain (SPY 50644) growth inhibition, active compounds read high
In short: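 Yeast wt1 strain exposed to compounds; growth inhibition measured relative to vehicle-treated controls.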

[2] = NCI Yeast Anticancer Drug Screen. Data for the rad50EPP+ strain (AID 151);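 further: 0% = growth of vehicle-treated control cultures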; conditions: S. cerevisiae rad50 mutant strain, active compounds read high
In short: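 In this screen, rad50EPP+ yeast were exposed to compounds. Growth inhibition was scored against vehicle-treated controls.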

[3] = NCI Yeast Anticancer Drug Screen. Data for the mgt1 strain (AID 153); conditions: S. cerevisiae mgt1 mutant growth inhibition, active compounds read high
In short: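 mgt1 strain exposed; growth vs vehicle control recorded as inhibition.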

[4] = NCI Yeast Anticancer Drug Screen. Data for the rad50 strain (AID 155);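 further: 0% = growth of vehicle-only cultures of the same strain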; conditions: S. cerevisiae rad50 strain growth inhibition, active compounds read high
In short: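 Yeast carrying a defined DNA repair defect were exposed to test compounds, and growth was compared with vehicle-treated controls to give percent inhibition.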

[5] = NCI Yeast Anticancer Drug Screen. Data for the mec2-1 strain (AID 157); conditions: S. cerevisiae mec2-1 strain, active compounds read high
In short: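 Vehicle-treated cultures served as reference for growth inhibition of compound-exposed mec2-1 yeast.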

[6] = NCI Yeast Anticancer Drug Screen. Data for the rad14 strain (AID 159);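 further: 0% = growth of vehicle-treated control cultures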; conditions: S. cerevisiae rad14 strain growth inhibition, active compounds read high
In short: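 Yeast cells carrying a defined DNA-repair defect were exposed to compounds, and growth inhibition was calculated relative to vehicle-treated control cultures.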

[7] = NCI Yeast Anticancer Drug Screen. Data for the sgs1 mgt1 strain (AID 161);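 further: 0% = growth of cultures given vehicle only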; conditions: S. cerevisiae sgs1 mgt1 strain, active compounds read high
In short: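 Genetically altered yeast, compound exposure, growth inhibition relative to vehicle.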

[8] = NCI Yeast Anticancer Drug Screen. Data for the CLN2oe strain (AID 163);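 further: 0% = growth of vehicle-only control cultures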; conditions: S. cerevisiae CLN2oe strain, active compounds read high
In short: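 Inhibition relative to vehicle-treated yeast is reported. Cells: strain with genetic alteration in cell-cycle control, grown with compound.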

[9] = NCI Yeast Anticancer Drug Screen. Data for the cln2 rad14 strain (AID 165);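 further: 0% = growth equal to vehicle treated cultures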; conditions: S. cerevisiae cln2 rad14 strain, active compounds read high
In short: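 Each compound was tested on cln2 rad14 yeast. Inhibition of growth was calculated against vehicle-exposed controls.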

[10] = NCI Yeast Anticancer Drug Screen. Data for the bub3 strain (AID 167); conditions: S. cerevisiae bub3 mutant strain, active compounds read high
In short: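 Compounds were applied to a genetically altered yeast strain carrying a cell-cycle control defect. Growth inhibition was scored against vehicle-treated controls.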

[11] = NCI Yeast Anticancer Drug Screen. Data for the wt2 strain (AID 169);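 further: 0% = growth of vehicle-treated yeast cultures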; conditions: S. cerevisiae wt2 strain growth inhibition, active compounds read high
In short: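 Inhibition of yeast growth was determined after compound treatment, normalised to controls receiving only vehicle.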

[12] = NCI Yeast Anticancer Drug Screen. Data for the mlh1 strain (AID 171);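 further: 0% = growth of vehicle-treated control cultures of the same strain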; conditions: S. cerevisiae mlh1 strain growth inhibition, active compounds read high
In short: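 Vehicle-normalised growth inhibition of a repair- or checkpoint-altered yeast strain following compound treatment.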

[13] = NCI Yeast Anticancer Drug Screen. Data for the sgs1 strain (AID 173);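 further: 0% = growth of vehicle-only control cultures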; conditions: S. cerevisiae sgs1 mutant, active compounds read high
In short: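 Screen format: yeast with repair or checkpoint alterations, compound exposure, growth read relative to vehicle.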

[14] = NCI Yeast Anticancer Drug Screen. Data for the mlh1 rad18 strain (AID 175); conditions: S. cerevisiae mlh1 rad18 strain growth inhibition, active compounds read high
In short: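 Vehicle-treated cultures served as the reference for growth inhibition in a yeast strain carrying DNA damage repair alterations exposed to each compound.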

[15] = NCI Yeast Anticancer Drug Screen. Data for the rad18 strain (AID 177); conditions: S. cerevisiae rad18 mutant growth inhibition, active compounds read high
In short: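 Test articles were incubated with altered yeast defective in DNA damage repair. Results are given as inhibition of growth versus vehicle.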

[16] = at 5.0 µM (retest, dose inferred, filed as 0.5)
[17] = at 50.0 µM (retest, dose inferred, filed as 5.0)

Cc1nc2ccc(NCCN(C)C)c3c(=O)c4ccccc4n1c23
growth inhibition ([1]; at 1.2 µM): 26% | growth inhibition ([1]; at 3.7 µM): 25% | growth inhibition ([1]; at 11.0 µM): 37% | growth inhibition ([1]; at 33.0 µM): 31% | growth inhibition ([1]; at 100.0 µM): 26% | growth inhibition ([2]; at 1.2 µM): 26% | growth inhibition ([2]; at 3.7 µM): 11% | growth inhibition ([2]; at 11.0 µM): 40% | growth inhibition ([2]; at 33.0 µM): 55% | growth inhibition ([2]; at 100.0 µM): 65% | growth inhibition ([3]; at 1.2 µM): 27% | growth inhibition ([3]; at 3.7 µM): 31% | growth inhibition ([3]; at 11.0 µM): 33% | growth inhibition ([3]; at 33.0 µM): 27% | growth inhibition ([3]; at 100.0 µM): 38% | growth inhibition ([4]; at 1.2 µM): 43% | growth inhibition ([4]; at 3.7 µM): 50% | growth inhibition [4, 16]: 28% | growth inhibition ([4]; at 11.0 µM): 75% (active) | growth inhibition ([4]; at 33.0 µM): 89% (active) | growth inhibition [4, 17]: 79% (active) | growth inhibition ([4]; at 50.0 µM): -1.8% | growth inhibition ([4]; at 100.0 µM): 92% (active) | growth inhibition ([5]; at 1.2 µM): 25% | growth inhibition ([5]; at 3.7 µM): 30% | growth inhibition [5, 16]: 16% | growth inhibition ([5]; at 11.0 µM): 41% | growth inhibition ([5]; at 33.0 µM): 42% | growth inhibition [5, 17]: 25% | growth inhibition ([5]; at 50.0 µM): 6.95% | growth inhibition ([5]; at 100.0 µM): 37% | growth inhibition ([6]; at 1.2 µM): 6% | growth inhibition ([6]; at 3.7 µM): 11% | growth inhibition ([6]; at 11.0 µM): 6% | growth inhibition ([6]; at 33.0 µM): 12% | growth inhibition ([6]; at 100.0 µM): 20% | growth inhibition [7, 16]: 1% | growth inhibition [7, 17]: 15% | growth inhibition ([7]; at 50.0 µM): -6.05% | growth inhibition ([8]; at 1.2 µM): 5% | growth inhibition ([8]; at 3.7 µM): 22% | growth inhibition ([8]; at 11.0 µM): 20% | growth inhibition ([8]; at 33.0 µM): -2% | growth inhibition ([8]; at 100.0 µM): 19% | growth inhibition [9, 16]: 10% | growth inhibition [9, 17]: 25% | growth inhibition ([9]; at 50.0 µM): 10.2% | growth inhibition ([10]; at 1.2 µM): 5% | growth inhibition ([10]; at 3.7 µM): 4% | growth inhibition [10, 16]: -10% | growth inhibition ([10]; at 11.0 µM): 9% | growth inhibition ([10]; at 33.0 µM): 11% | growth inhibition [10, 17]: 21% | growth inhibition ([10]; at 50.0 µM): -2.7% | growth inhibition ([10]; at 100.0 µM): 9% | growth inhibition ([11]; at 1.2 µM): -32% | growth inhibition ([11]; at 3.7 µM): -38% | growth inhibition ([11]; at 11.0 µM): -43% | growth inhibition ([11]; at 33.0 µM): -39% | growth inhibition ([11]; at 100.0 µM): -19% | growth inhibition ([12]; at 1.2 µM): 27% | growth inhibition ([12]; at 3.7 µM): 31% | growth inhibition ([12]; at 11.0 µM): 33% | growth inhibition ([12]; at 33.0 µM): 27% | growth inhibition ([12]; at 100.0 µM): 38% | growth inhibition ([13]; at 1.2 µM): 23% | growth inhibition ([13]; at 3.7 µM): 33% | growth inhibition ([13]; at 11.0 µM): 24% | growth inhibition ([13]; at 33.0 µM): 24% | growth inhibition ([13]; at 100.0 µM): 35% | growth inhibition [14, 16]: 11% | growth inhibition [14, 17]: 43% | growth inhibition ([14]; at 50.0 µM): 78.9% (active) | growth inhibition ([15]; at 1.2 µM): 8% | growth inhibition ([15]; at 3.7 µM): 23% | growth inhibition ([15]; at 11.0 µM): 29% | growth inhibition ([15]; at 33.0 µM): 39% | growth inhibition ([15]; at 100.0 µM): 51%
